# FEN1 inhibitor – human FEN1 inhibition; 390,000 tested, 0.35% active; Potency, µM (highest dose often 114 µM), for inactives: top-dose activity change, negative = inhibition, most hits filed as inhibitors; AID 588795; P39748; Recombinant FEN1 flap cleavage, fluorescence, 15 min; note: % is set by controls: 0 for no effect and ±100 for the full control effect; nearly all actives have a fitted effect of over 65% in size
#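 Read-out was taken twice, immediately and after 15 min, following addition of 50 nM substrate to 10 nM FEN1 that had sat with test compound for 15 min at room temperature. Curves came from a four-parameter Hill model.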
# POLB inh – inhibitors of human DNA polymerase beta; Potency, µM (doses to about 114 µM), without a hit: at the highest dose activity change, negative = inhibition, hits mostly inhibitors; Pol beta primer extension/strand displacement, fluorescence kinetic; P06746; 340,000 tested, 1.3% active; note: % is set by controls: 0 for no effect and ±100 for the full control effect
#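 10 nM enzyme + cpd, 15 min RT; start with substrate 50 nM final; read 0 min and after 10 min RT. Corrected, normalized data; 4-parameter Hill curve fit.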
# Pol eta inh – blocks human DNA polymerase eta activity; Q9Y253; recombinant Pol eta, fluorescent DNA replication assay; Potency, µM (doses to about 114 µM), without a hit: top-dose activity change, negative = inhibition, usual class: inhibitors; 390,000 tested, 1.2% active; note: % is set by controls: 0 for no effect and ±100 for the full control effect
# Target sequence (Q9Y253 whole entry, looked up): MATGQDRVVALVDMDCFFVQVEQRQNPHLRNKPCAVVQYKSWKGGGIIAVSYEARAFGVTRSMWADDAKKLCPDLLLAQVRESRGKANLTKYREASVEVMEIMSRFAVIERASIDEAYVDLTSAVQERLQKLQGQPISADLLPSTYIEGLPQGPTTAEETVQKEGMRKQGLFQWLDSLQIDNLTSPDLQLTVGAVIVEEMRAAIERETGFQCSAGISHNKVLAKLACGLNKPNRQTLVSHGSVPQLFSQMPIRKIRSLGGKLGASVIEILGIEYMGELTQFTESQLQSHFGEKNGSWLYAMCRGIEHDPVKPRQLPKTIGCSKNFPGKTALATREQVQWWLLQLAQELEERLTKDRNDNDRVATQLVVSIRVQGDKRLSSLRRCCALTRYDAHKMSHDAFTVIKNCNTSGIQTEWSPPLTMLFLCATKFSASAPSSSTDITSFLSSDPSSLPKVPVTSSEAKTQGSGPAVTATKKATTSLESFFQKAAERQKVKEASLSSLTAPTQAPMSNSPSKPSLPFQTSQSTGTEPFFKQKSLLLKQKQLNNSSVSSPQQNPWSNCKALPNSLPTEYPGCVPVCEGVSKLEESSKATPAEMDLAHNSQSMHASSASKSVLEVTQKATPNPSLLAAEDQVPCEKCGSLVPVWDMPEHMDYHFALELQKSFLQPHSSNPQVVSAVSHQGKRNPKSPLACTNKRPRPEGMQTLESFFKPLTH
#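 Pol eta (10 nM) was preincubated with compounds for 15 min at room temperature, after which fluorescent replication substrate (50 nM final) was added to start the reaction. Fluorescence was read kinetically at 0 and 10 min.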
# WRN inhibitor – inhibitors of human WRN helicase; Q14191; WRN helicase unwinding, fluorescent forked duplex, kinetic; Potency, µM (doses to about 114 µM), without a hit: at the top dose activity change, negative = inhibition, most hits filed as inhibitors; 360,000 tested, 0.46% active; AID 651768; note: % is set by controls: 0 for no effect and ±100 for the full control effect; nearly all actives have a fitted effect of over 55% in size
#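 WRN at 20 nM final preincubated with compound 15 min at room temperature; reaction started with 100 nM fluorophore/quencher forked duplex oligonucleotide and 2 mM ATP final. Unwinding followed kinetically by red fluorescence (ex 525, em 598 nm).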
# POLK inh – blocks human DNA polymerase kappa activity. Q9UBT6. purified Pol kappa, fluorescent DNA synthesis assay, 10 min. Potency, µM (series often up to 107 µM), inactives show at the highest dose activity, negative = inhibition, usual class: inhibitors. 400,000 tested, 0.53% active. AID 588579; note: % is set by controls: 0 for no effect and ±100 for the full control effect
#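 Here, compound and 10 nM enzyme are combined for 15 min at room temperature; adding 50 nM substrate (final) starts DNA synthesis, tracked by fluorescence at 0 and 10 min against buffer-only wells.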
# Pol iota inh – inhibitors of human DNA polymerase iota. Potency, µM (series often up to 115 µM), inactives show top-dose activity, negative = inhibition, most hits filed as inhibitors. Pol iota fluorescent replication assay, 10 min. Q9UNA4. 390,000 tested, 1% active
#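 Pol iota at 10 nM preincubated 15 min with compounds at room temperature; reaction started with fluorescent substrate, 50 nM final. Fluorescence read kinetically at 0 and 10 min; buffer-only wells as negative control.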
# * = called active by the depositor; u = inconclusive; x = no result shown; [ ] = remark or other dose. Sampled rows, rich in hits. Any-hit rate of the full collection: about 2.4%. Calls come from the whole dose curve; as a rule, active = well fitted curve in the direction sought with a large enough effect; inconclusive = small, poorly fitted or top-dose-only effect, or another doubt; inactive = no such curve, though single readings can be large; an effect the other way counts as inactive or inconclusive. Potency is the fitted concentration of half-maximal effect.
SMILES,FEN1 inhibitor,POLB inh,Pol eta inh,WRN inhibitor,POLK inh,Pol iota inh
COc1ccc(CCN2C(=O)/C(=C\c3ccco3)SC2=S)cc1OC,-6.8%,28.2µM*,-18.6%,0.9%,-7.5%,u
O=[N+]([O-])c1ccccc1S(=O)(=O)Nc1ccc(S(=O)(=O)Nc2nccs2)cc1,-0.3%,1.4%,0.3%,-21.1%,2.8%,u
CCc1ccc(/C=C2/SC(=S)N(CCCC(=O)Nc3ccccc3C(=O)O)C2=O)cc1,-16.6%,50.2%,79.4µM*,u,-28.4%,-11.8%
Cn1cc(S(=O)(=O)N2CCCCCC2)cc1C(=O)NCc1ccccc1Cl,10.3%,-0.5%,-13.3%,x,-7.6%[60.1 µM],-7.9%
COc1ccccc1NC(=O)c1cccc(S(=O)(=O)N2CCCCCC2)c1,-25.7%,-12.2%,-21.8%,x,-3.0%,2.3%
CC(=O)NC1=NC(=O)/C(=C/c2cn(C(C)=O)nc2-c2ccccc2)S1,u,-12.6%,u,-14.5%[11.6 µM],-21.1%,22.4µM*
CCCn1c2ccccc2c2cnn(CC(=O)NCC3CCN(Cc4ccc(F)cc4)CC3)c(=O)c21,-12.7%,-1.2%,-9.0%,x,-7.1%,19.6%
CCn1c2ccccc2c2cnc(N=CN(C)C)c(C#N)c21,u,4.7%,-24.6%,-16.8%[57.1 µM],-13.5%,11.1%
COc1ccc(C(=O)Nc2cccc(NC(=O)c3ccc(OC)c(OC)c3)n2)cc1OC,-4.9%,22.4µM*,-19.6%,11.1%,-15.6%,u
Cc1[nH]nc2c1C(c1ccc(-c3ccc(Cl)cc3)o1)C(C#N)=C(N)O2 (stereo unspecified),-4.8%,40.7%,u,u,-0.6%,-0.5%
COc1cccc(NC(=O)Cn2cc(C(=O)c3ccc(F)cc3)c(=O)c3cc(OC)ccc32)c1,3.6%,40.4%,-3.5%,x,5.6%,25.5%
COc1cc(NC(=O)Cn2ccn(Cc3ccccc3OC)c(=O)c2=O)cc(OC)c1,20.3%,-10.0%,19.2%,x,-5.6%,-0.8%
Cc1cc(C)cc(NC(=O)C2CCCN(C(=O)c3cnn(-c4ccccc4)c3-n3cccc3)C2)c1 (stereo unspecified),2.2%,-13.6%,-26.8%,x,-5.1%,12.5%
O=C(Nc1ccc(Cl)c([N+](=O)[O-])c1)c1ccc2c(c1)OCCO2,3.7%,15.1%,-21.2%,-2.7%,-4.2%,128.9%
Cc1occc1C(=O)NCc1ccco1,3.0%,31.6µM*,u,-14.4%,-29.8%,u
O=c1ccc2cc3c([nH]c4ccc(Br)cc43)oc-2c1O,x,10µM*,x,x,x,x
O=C(C[n+]1ccccc1)Nc1c(Cl)cc(Cl)cc1Cl,-12.4%,8.91µM*,-11.9%,-1.7%,-11.3%,22.7%
CSc1ccccc1NC(=O)COc1ccc(Cl)cc1Cl,-2.0%,17.1%[57.1 µM],-28.4%,u,-8.4%,-2.1%
N#C/C(=C\c1ccc(-c2ccccc2C(=O)O)o1)c1nc2ccccc2[nH]1,u,-21.3%,u,56.2µM*,-23.1%,35.7%
Cc1ccc(Cl)cc1NC(=O)C(C)n1nnc2sc3c(c2c1=O)CCCC3 (stereo unspecified),6.2%,58.7%,x,x,7.8%,18.3%
O=c1c2ccccc2nc(/C=C/c2cccnc2)n1CCc1ccccc1,-3.1%,17.2%,u,u,-22.4%,7.94µM*
COc1ccc2c(c1)c(=O)oc1cc(OCC(=O)N3CCCC(C)C3)ccc12 (stereo unspecified),1.5%,3.98µM*,u,-20.7%,-22.0%,u
CCN1CCN(C(=O)Cn2ncc3c4ccccc4n(Cc4ccccc4F)c3c2=O)CC1,-5.7%,-2.8%,-20.1%,x,-0.7%,27.3%
N#Cc1c(NCCN)nc(-c2ccco2)c2c1CCCC2,-20.3%,56.2µM*,-13.7%,6.0%,-9.5%,-3.6%
Cc1cc2oc(C(=O)NCCc3ccc(S(N)(=O)=O)cc3)c(C)c2cc1C,u,5.62µM*,-23.2%,-18.8%,-33.3%,25.1µM*
SMILES,FEN1 inhibitor,POLB inh,Pol eta inh,WRN inhibitor,POLK inh,Pol iota inh
CCOC(=O)c1ccc(NC(=O)c2cc3c(n(-c4ccc(C)cc4)c2=O)CC(C)(C)CC3=O)cc1,16.7%,-3.8%,-18.7%,x,89.1µM*,u
CN(C)CCOc1nc(-c2ccccc2)nc2c1oc1ccccc12,50.1µM*,44.7µM*,u,12.1%[57.1 µM],-21.1%,u
CCOC(=O)C1CCN(C(=O)Nc2ccc3nc(-c4ccco4)c(-c4ccco4)nc3c2)CC1,u,1.58µM*,2.82µM*,35.5µM*,15.8µM*,2.82µM*
CC(C)NC(=O)COC(=O)c1ccccc1OCC(=O)Nc1ccc(Br)cc1,-3.6%,x,x,x,11.2%,-23.2%
CCOc1cc(/C=C2/NC(=O)NC2=O)cc(Br)c1OCc1ccc(C(=O)O)cc1,u,25.1µM*,u,u,-1.3%,u
COc1ccc(OC)c(/C=C2\SC(=S)N(NS(=O)(=O)c3ccc(C)cc3)C2=O)c1,-16.7%,u,79.4µM*,-6.5%[11.6 µM],-27.2%,37.2%
O=C1N=C(N2CCN(c3ccccc3)CC2)S/C1=C/c1ccco1,-26.5%,u,-16.0%,-8.6%[11.6 µM],u,44.7µM*
CN(C)c1nc(N/N=C/c2ccccc2O)nc(Nc2ccc(F)cc2)n1,-23.9%,u,79.4µM*,-29.6%,u,68.1%
CCOC(=O)c1c(C)[nH]c(C)c1S(=O)(=O)N1CCCC(C(=O)Nc2cc(C)ccc2C)C1 (stereo unspecified),18.8%,-1.8%,-21.7%,x,-0.2%,33.3%
CC(C)Cn1c(-c2ccco2)nc2c(c(=O)c3ccccc3n2C)c1=O,x,39.8µM*,x,x,x,x
O=C(CCCc1c[nH]c2ccccc12)NCCc1c[nH]c2ccccc12,-14.2%,-1.7%,89.1µM*,-1.8%,-6.4%,29.5%
Cc1ccc(S(=O)(=O)Nc2c(O)ccc3ccccc23)cc1,u,x,-6.0%,39.8µM*,-10.6%,u
COc1ccc(Cn2ccc3nc(C)c(C(=O)Nc4ccc(OC(F)(F)F)cc4)cc3c2=O)cc1,-1.8%,19.2%,-7.2%,x,0.0%,3.5%
CCNc1ccc(S(=O)(=O)N(C)C)cc1NCC(=O)Nc1ccc(F)c(Cl)c1,-5.0%,-25.8%,-16.9%,-12.2%[57.1 µM],-9.8%,89.1µM*
O=C(O)C1Sc2[nH]c(=O)sc2C2c3ccc(O)cc3OC(=O)C12 (stereo unspecified),u,26.5%,-57.8%,25.1µM*,u,u
CCc1ccc(OCc2cc(=O)n3cc(C)sc3n2)cc1,-4.6%,-2.8%,-9.9%,x,-1.1%,-11.1%
Cc1cnnc2ccccc12,-11.0%,x,x,x,-17.2%,-11.2%
COC(=O)c1c(NC(=O)c2nc(SCc3ccccc3C)ncc2Cl)sc2c1CCCC2,3.5%,46.8%,x,x,4.2%,31.1%
Cc1ccc(-c2cc(C(=O)N/N=C/C(Br)=C/c3ccccc3)n[nH]2)o1,-3.2%,35.5µM*,-4.7%,-10.7%[11.6 µM],u,u

# From PubChem BioAssay
